# Measured values as given in publication PMC7862700, “An all-to-all approach to the identification of sequence-specific readers for epigenetic DNA modifications on cytosine”.
# What was measured:
# Assay in all cases: DAPPL (digital affinity profiling via proximity ligation, sequencing); 10 mM Tris-HCl pH 7.5, 50 mM NaCl, 1 mM DTT, 4% glycerol, room temperature, 30 min; GST-TFs on glutathione beads, 16-mer random dsDNA library, 0.1% formaldehyde crosslink after washing; high values mean tight binding
# Conditions in all cases: protein: recombinant; tags: N-terminal GST; dsDNA, one strand shown
# ERF = target: T1, ERF (Homo sapiens, UniProt P50548 1-548)
# T1 sequence: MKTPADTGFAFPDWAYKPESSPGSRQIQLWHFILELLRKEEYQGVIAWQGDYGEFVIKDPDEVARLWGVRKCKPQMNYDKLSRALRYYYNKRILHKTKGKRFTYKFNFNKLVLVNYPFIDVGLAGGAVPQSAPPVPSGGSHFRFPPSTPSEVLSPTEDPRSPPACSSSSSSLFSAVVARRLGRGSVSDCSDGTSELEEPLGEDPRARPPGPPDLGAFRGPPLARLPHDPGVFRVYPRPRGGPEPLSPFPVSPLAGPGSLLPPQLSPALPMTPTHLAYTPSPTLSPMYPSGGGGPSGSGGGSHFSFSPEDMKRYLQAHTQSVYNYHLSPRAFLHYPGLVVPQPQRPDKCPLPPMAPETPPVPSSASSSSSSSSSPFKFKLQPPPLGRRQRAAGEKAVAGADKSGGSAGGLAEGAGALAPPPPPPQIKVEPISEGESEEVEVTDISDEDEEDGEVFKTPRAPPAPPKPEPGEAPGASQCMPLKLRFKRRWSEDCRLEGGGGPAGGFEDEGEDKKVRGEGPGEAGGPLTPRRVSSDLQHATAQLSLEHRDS
# Summary of the method: (§1)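 Pools were built from human transcription factors expressed in yeast as GST fusions, captured on glutathione beads and DNA-barcoded, along with a tag-only sample. Incubation with 200 nmole of a 16-mer random double-stranded DNA library lasted 30 min at room temperature in Tris/NaCl/DTT/glycerol buffer, and was followed by washing, 0.1% formaldehyde crosslinking, proximity ligation, PCR amplification and Illumina NextSeq500 sequencing. Binding signal is the quotient of each hexamer's read frequency for a factor and its frequency for the tag-only sample.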
# ETV3L = target: T2, ETV3L (Homo sapiens, UniProt Q6ZN32 1-361)
# T2 sequence: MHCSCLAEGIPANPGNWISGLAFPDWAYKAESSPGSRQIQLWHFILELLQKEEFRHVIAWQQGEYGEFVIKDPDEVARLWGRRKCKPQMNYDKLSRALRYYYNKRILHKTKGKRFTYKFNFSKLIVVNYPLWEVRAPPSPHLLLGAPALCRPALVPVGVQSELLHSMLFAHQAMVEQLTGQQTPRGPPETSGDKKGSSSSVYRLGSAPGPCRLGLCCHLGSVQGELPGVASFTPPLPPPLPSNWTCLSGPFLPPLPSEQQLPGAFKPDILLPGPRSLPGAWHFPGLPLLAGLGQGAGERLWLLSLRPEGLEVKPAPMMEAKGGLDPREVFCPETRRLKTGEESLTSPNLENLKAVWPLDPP
# Summary of the method: as §1
# ETS2 = target: T3, ETS2 (Homo sapiens, UniProt P15036 1-469)
# T3 sequence: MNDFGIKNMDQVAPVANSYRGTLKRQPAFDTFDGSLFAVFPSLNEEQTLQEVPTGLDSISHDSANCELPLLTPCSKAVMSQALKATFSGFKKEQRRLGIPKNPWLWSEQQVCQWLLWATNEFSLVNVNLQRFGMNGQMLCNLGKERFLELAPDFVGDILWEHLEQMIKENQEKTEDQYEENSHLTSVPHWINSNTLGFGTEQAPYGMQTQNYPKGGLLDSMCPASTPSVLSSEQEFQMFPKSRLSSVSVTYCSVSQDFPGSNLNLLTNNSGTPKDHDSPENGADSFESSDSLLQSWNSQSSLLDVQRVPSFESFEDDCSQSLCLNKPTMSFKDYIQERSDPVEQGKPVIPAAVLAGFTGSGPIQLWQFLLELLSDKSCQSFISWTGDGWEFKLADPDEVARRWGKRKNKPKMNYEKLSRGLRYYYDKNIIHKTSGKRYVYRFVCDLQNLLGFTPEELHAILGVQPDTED
# Summary of the method: as §1
# SPDEF = target: T4, SPDEF (Homo sapiens, UniProt O95238 1-335)
# T4 sequence: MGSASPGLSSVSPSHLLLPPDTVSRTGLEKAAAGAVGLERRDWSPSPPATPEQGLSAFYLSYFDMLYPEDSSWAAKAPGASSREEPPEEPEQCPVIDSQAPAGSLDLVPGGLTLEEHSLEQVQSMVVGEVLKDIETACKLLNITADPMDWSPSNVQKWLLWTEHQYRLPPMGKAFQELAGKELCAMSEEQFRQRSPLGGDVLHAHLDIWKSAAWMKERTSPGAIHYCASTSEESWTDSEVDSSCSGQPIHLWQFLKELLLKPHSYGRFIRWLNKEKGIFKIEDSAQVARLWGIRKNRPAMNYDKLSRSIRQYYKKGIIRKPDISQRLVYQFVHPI
# Summary of the method: as §1
# ETV7 = target: T5, ETV7 (Homo sapiens, UniProt Q9Y603 1-341)
# T5 sequence: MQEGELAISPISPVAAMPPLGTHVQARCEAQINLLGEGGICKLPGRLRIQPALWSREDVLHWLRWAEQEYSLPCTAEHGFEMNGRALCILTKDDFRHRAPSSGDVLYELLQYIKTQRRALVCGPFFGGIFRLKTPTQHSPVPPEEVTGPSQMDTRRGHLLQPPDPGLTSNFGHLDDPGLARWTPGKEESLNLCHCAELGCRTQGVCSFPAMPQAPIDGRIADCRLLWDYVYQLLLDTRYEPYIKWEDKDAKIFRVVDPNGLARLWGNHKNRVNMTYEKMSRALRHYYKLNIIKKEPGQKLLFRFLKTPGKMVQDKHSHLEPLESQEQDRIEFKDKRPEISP
# Summary of the method: as §1
# ELF5 = target: T6, ELF5 (Homo sapiens, UniProt Q9UKW6-2 1-255)
# T6 sequence: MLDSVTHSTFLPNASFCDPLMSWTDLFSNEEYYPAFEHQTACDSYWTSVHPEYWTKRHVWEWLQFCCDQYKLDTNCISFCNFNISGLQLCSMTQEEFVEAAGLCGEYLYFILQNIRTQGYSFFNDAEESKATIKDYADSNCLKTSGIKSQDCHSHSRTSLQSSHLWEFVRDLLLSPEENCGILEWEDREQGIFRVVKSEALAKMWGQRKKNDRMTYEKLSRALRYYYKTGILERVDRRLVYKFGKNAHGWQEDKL
# Summary of the method: as §1
# ETV3 = target: T7, ETV3 (Homo sapiens, UniProt P41162-2 1-143)
# T7 sequence: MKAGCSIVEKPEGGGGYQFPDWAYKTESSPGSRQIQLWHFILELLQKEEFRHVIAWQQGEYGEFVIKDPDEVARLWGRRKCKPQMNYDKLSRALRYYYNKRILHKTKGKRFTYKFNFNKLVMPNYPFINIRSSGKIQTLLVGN
# Summary of the method: as §1
# ETV6 = ETV6 (Homo sapiens, UniProt P41212 1-452)
# ETV6, sequence (P41212 whole entry): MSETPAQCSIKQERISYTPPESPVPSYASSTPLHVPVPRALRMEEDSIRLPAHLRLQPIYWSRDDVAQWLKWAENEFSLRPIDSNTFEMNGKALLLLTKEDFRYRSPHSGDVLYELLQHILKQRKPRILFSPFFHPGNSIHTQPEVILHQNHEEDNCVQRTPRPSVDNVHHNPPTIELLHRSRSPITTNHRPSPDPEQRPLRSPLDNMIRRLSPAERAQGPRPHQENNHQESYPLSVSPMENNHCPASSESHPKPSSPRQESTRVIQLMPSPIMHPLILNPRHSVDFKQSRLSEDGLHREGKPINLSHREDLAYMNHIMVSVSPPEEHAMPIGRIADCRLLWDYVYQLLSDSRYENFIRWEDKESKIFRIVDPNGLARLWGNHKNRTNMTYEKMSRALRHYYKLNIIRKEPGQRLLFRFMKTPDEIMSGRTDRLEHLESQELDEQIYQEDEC
# Summary of the method: as §1
Sequence,binding signal (ERF),binding signal (ETV3L),binding signal (ETS2),binding signal (SPDEF),binding signal (ETV7),binding signal (ELF5),binding signal (ETV3),binding signal (ETV6)
ACAATT,"1.25 fold enrichment (6-mer frequency, TF over GST control)","1.23 fold enrichment (6-mer frequency, TF over GST control)","1.29 fold enrichment (6-mer frequency, TF over GST control)","1.13 fold enrichment (6-mer frequency, TF over GST control)","1.21 fold enrichment (6-mer frequency, TF over GST control)","1.32 fold enrichment (6-mer frequency, TF over GST control)","1.27 fold enrichment (6-mer frequency, TF over GST control)","1.25 fold enrichment (6-mer frequency, TF over GST control)"
ATATAA,"1.16 fold enrichment (6-mer frequency, TF over GST control)","1.23 fold enrichment (6-mer frequency, TF over GST control)","1.2 fold enrichment (6-mer frequency, TF over GST control)","1.19 fold enrichment (6-mer frequency, TF over GST control)","1.16 fold enrichment (6-mer frequency, TF over GST control)","1.16 fold enrichment (6-mer frequency, TF over GST control)","1.27 fold enrichment (6-mer frequency, TF over GST control)","1.25 fold enrichment (6-mer frequency, TF over GST control)"
TGTATG,"1.31 fold enrichment (6-mer frequency, TF over GST control)","1.23 fold enrichment (6-mer frequency, TF over GST control)","1.26 fold enrichment (6-mer frequency, TF over GST control)","1.35 fold enrichment (6-mer frequency, TF over GST control)","1.19 fold enrichment (6-mer frequency, TF over GST control)","1.22 fold enrichment (6-mer frequency, TF over GST control)","1.29 fold enrichment (6-mer frequency, TF over GST control)","1.16 fold enrichment (6-mer frequency, TF over GST control)"
CCGGCT,"1.59 fold enrichment (6-mer frequency, TF over GST control)","1.69 fold enrichment (6-mer frequency, TF over GST control)","1.71 fold enrichment (6-mer frequency, TF over GST control)","2.32 fold enrichment (6-mer frequency, TF over GST control)","1.74 fold enrichment (6-mer frequency, TF over GST control)","1.92 fold enrichment (6-mer frequency, TF over GST control)","1.7 fold enrichment (6-mer frequency, TF over GST control)","1.77 fold enrichment (6-mer frequency, TF over GST control)"
TGGACT,"1.25 fold enrichment (6-mer frequency, TF over GST control)","1.22 fold enrichment (6-mer frequency, TF over GST control)","1.27 fold enrichment (6-mer frequency, TF over GST control)","1.2 fold enrichment (6-mer frequency, TF over GST control)","1.19 fold enrichment (6-mer frequency, TF over GST control)","1.22 fold enrichment (6-mer frequency, TF over GST control)","1.25 fold enrichment (6-mer frequency, TF over GST control)","1.28 fold enrichment (6-mer frequency, TF over GST control)"
TATAGG,"1.18 fold enrichment (6-mer frequency, TF over GST control)","1.14 fold enrichment (6-mer frequency, TF over GST control)","1.13 fold enrichment (6-mer frequency, TF over GST control)","1.19 fold enrichment (6-mer frequency, TF over GST control)","1.22 fold enrichment (6-mer frequency, TF over GST control)","1.23 fold enrichment (6-mer frequency, TF over GST control)","1.17 fold enrichment (6-mer frequency, TF over GST control)","1.11 fold enrichment (6-mer frequency, TF over GST control)"
TTATGA,"1.23 fold enrichment (6-mer frequency, TF over GST control)","1.22 fold enrichment (6-mer frequency, TF over GST control)","1.13 fold enrichment (6-mer frequency, TF over GST control)","1.13 fold enrichment (6-mer frequency, TF over GST control)","1.12 fold enrichment (6-mer frequency, TF over GST control)","1.09 fold enrichment (6-mer frequency, TF over GST control)","1.21 fold enrichment (6-mer frequency, TF over GST control)","1.19 fold enrichment (6-mer frequency, TF over GST control)"
CTCAAG,"1.27 fold enrichment (6-mer frequency, TF over GST control)","1.1 fold enrichment (6-mer frequency, TF over GST control)","1.22 fold enrichment (6-mer frequency, TF over GST control)","1.14 fold enrichment (6-mer frequency, TF over GST control)","1.24 fold enrichment (6-mer frequency, TF over GST control)","1.1 fold enrichment (6-mer frequency, TF over GST control)","1.24 fold enrichment (6-mer frequency, TF over GST control)","1.22 fold enrichment (6-mer frequency, TF over GST control)"
AACTTT,"1.27 fold enrichment (6-mer frequency, TF over GST control)","1.26 fold enrichment (6-mer frequency, TF over GST control)","1.2 fold enrichment (6-mer frequency, TF over GST control)","1.17 fold enrichment (6-mer frequency, TF over GST control)","1.2 fold enrichment (6-mer frequency, TF over GST control)","1.3 fold enrichment (6-mer frequency, TF over GST control)","1.4 fold enrichment (6-mer frequency, TF over GST control)","1.22 fold enrichment (6-mer frequency, TF over GST control)"
AACCTC,"1.26 fold enrichment (6-mer frequency, TF over GST control)","1.24 fold enrichment (6-mer frequency, TF over GST control)","1.18 fold enrichment (6-mer frequency, TF over GST control)","1.07 fold enrichment (6-mer frequency, TF over GST control)","1.26 fold enrichment (6-mer frequency, TF over GST control)","1.17 fold enrichment (6-mer frequency, TF over GST control)","1.2 fold enrichment (6-mer frequency, TF over GST control)","1.16 fold enrichment (6-mer frequency, TF over GST control)"
TTACTC,"1.27 fold enrichment (6-mer frequency, TF over GST control)","1.15 fold enrichment (6-mer frequency, TF over GST control)","1.37 fold enrichment (6-mer frequency, TF over GST control)","1.28 fold enrichment (6-mer frequency, TF over GST control)","1.29 fold enrichment (6-mer frequency, TF over GST control)","1.21 fold enrichment (6-mer frequency, TF over GST control)","1.29 fold enrichment (6-mer frequency, TF over GST control)","1.27 fold enrichment (6-mer frequency, TF over GST control)"
TTTGCC,"1.31 fold enrichment (6-mer frequency, TF over GST control)","1.2 fold enrichment (6-mer frequency, TF over GST control)","1.32 fold enrichment (6-mer frequency, TF over GST control)","1.21 fold enrichment (6-mer frequency, TF over GST control)","1.26 fold enrichment (6-mer frequency, TF over GST control)","1.2 fold enrichment (6-mer frequency, TF over GST control)","1.32 fold enrichment (6-mer frequency, TF over GST control)","1.11 fold enrichment (6-mer frequency, TF over GST control)"
ATGCTT,"1.27 fold enrichment (6-mer frequency, TF over GST control)","1.36 fold enrichment (6-mer frequency, TF over GST control)","1.28 fold enrichment (6-mer frequency, TF over GST control)","1.32 fold enrichment (6-mer frequency, TF over GST control)","1.33 fold enrichment (6-mer frequency, TF over GST control)","1.38 fold enrichment (6-mer frequency, TF over GST control)","1.31 fold enrichment (6-mer frequency, TF over GST control)","1.3 fold enrichment (6-mer frequency, TF over GST control)"
CCCATT,"1.32 fold enrichment (6-mer frequency, TF over GST control)","1.3 fold enrichment (6-mer frequency, TF over GST control)","1.43 fold enrichment (6-mer frequency, TF over GST control)","1.19 fold enrichment (6-mer frequency, TF over GST control)","1.38 fold enrichment (6-mer frequency, TF over GST control)","1.4 fold enrichment (6-mer frequency, TF over GST control)","1.24 fold enrichment (6-mer frequency, TF over GST control)","1.29 fold enrichment (6-mer frequency, TF over GST control)"
AAATCC,"1.48 fold enrichment (6-mer frequency, TF over GST control)","1.47 fold enrichment (6-mer frequency, TF over GST control)","1.62 fold enrichment (6-mer frequency, TF over GST control)","2.08 fold enrichment (6-mer frequency, TF over GST control)","1.61 fold enrichment (6-mer frequency, TF over GST control)","1.75 fold enrichment (6-mer frequency, TF over GST control)","1.49 fold enrichment (6-mer frequency, TF over GST control)","1.6 fold enrichment (6-mer frequency, TF over GST control)"
